The source of these data is PubChem BioAssay (NCATS).

Records with an inconclusive call do not appear. Calls of active or inactive are those of the source. Calls follow the shape of the dose curve; as a rule, active = well fitted curve in the direction sought with a large enough effect in the signal ratio; inconclusive = small, poorly fitted or top-dose-only effect, or effect the other way, or a change in a side signal; inactive = no such curve, though single readings can be large or run the other way; the % refers to the signal ratio.

The test can be described thus: qHTS Assay for Modulators of Human Peripheral Myelin Protein 22 (PMP22) Expression/Activity (AID 1967). The conditions noted are these: Cell-based PMP22 reporter, dual-color luciferase ratio, 0% = compound-free control cells, mouse Pmp22 promoter in mouse Schwann cells; series mostly up to 115 µM. Put shortly:
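Engineered MSC80 cells, Pmp22-promoter green and EF-alpha red luciferase reporters; 24h compound treatment at 37 °C. Concentration-response fits on green, red and ratio signals, each overlap-corrected, with %Activity normalized to untreated wells.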
As to `O=C(O)CCC(=O)N1CCCC1C(=O)O` (stereo unspecified), the outcome was inactive. For `N=C(N)c1ccccc1`, the result was inactive.

In the case of `Cc1nc(N=Nc2ccc(S(=O)(=O)O)cc2S(=O)(=O)O)c(COP(=O)(O)O)c(C=O)c1O`, the result was inactive.

On to `N=S(=O)(O)Cc1noc2ccccc12`, for which the result was inactive. The entry for `O=[N+]([O-])c1cccc2cn[nH]c12` is “inactive”; for `C[C@@H](NCCc1ccc(O)cc1)[C@@H](O)c1ccc(O)cc1` it is “inactive”; for `CC[N+](CC)(CC)CC(=O)Nc1c(C)cccc1C` it is “inactive”. In the case of `O=C(O)c1cc2cc(F)ccc2[nH]1`, the result was inactive.

For `O=C(O)C1=CCCNC1`, the result was inactive. The entry for `CNc1cc(NS(=O)(=O)c2ccc(N)cc2)nc(NC)n1` is “inactive”. For `NC/C=C\C(=O)O` the value was “inactive”; for `CCSC(=N)N`, “inactive”; for `O=C(O)c1cccnc1C(=O)O`, “inactive”. For `Oc1cc2c(cc1O)C(c1ccccc1)CNCC2` (stereo unspecified) the value was “inactive”; for `CCCC[C@@]1(C2CCCC2)Cc2cc(OCC(=O)O)c(Cl)c(Cl)c2C1=O`, “inactive”. With `NS(=O)(=O)c1cccc2c1c([N+](=O)[O-])cc1nc(O)c(O)nc12`, the result was inactive. For `CCCCCCC/C=C\CCCCCCCCC(=O)O` the value was “inactive”.

As for `CC1CCN(CC[C@H]2CCCN2S(=O)(=O)c2cccc(O)c2)CC1`, the result was inactive. Consider `CCCCCCCCCCCCCCC[C@H](O)[C@H](N)CO`, for which the result was inactive. With `CCC(=O)N1CCN(C(=O)c2ccccc2)CC1`, the outcome was inactive.

As for `CSC(=N)N`, the outcome was inactive.
